Values without a mark were called inactive. Activity calls are given as the source filed them. The call rests on the fitted dose curve; in most records, active means well fitted curve in the direction sought with a large enough effect in the repeat runs; inconclusive means weak or mixed curves; inactive means flat fitted curve, though single readings scatter.
On the % scale 0 is the no-effect control and ±100 the full control effect.

A short description of the experiment: qHTS assay to test for compound auto fluorescence at 590 nm (red) in HEK293 cells (AID 720679). As to conditions: red autofluorescence 540/590 nm; series mostly up to 91.3 µM; fluorescence, % of fluorescent control: at the top concentration. In outline: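 Using HEK293 cells at 2,000 per well, the screen added 23 nL of each compound after cell attachment and incubated overnight (37C, 5% CO2). The plate reader then captured red-label fluorescence, Ex/Em 540/590nm.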
As to `COP(=S)(OC)Oc1nc(Cl)c(Cl)cc1Cl`, the “fluorescence, % of fluorescent control” value is 0.0759%.

With `CCCCCCCCCCCCCCn1cc[n+](C)c1`, the molecule was classed as inactive. `CCCCc1ccccc1`: the “fluorescence, % of fluorescent control” value is -0.304%. Still for that read-out and setting: under `BrCCCBr` stands 0.111% [at 95.7 µM]; under `c1cc[n+]2c(c1)-c1cccc[n+]1CC2`, -0.0333% [at 46 µM]; under `COc1c2c(cc3c1OCO3)CCN(C)C2`, -0.0835% [at 18.6 µM].

As to `ClC1=C(Cl)[C@]2(Cl)[C@H]3[C@H]([C@@H]4C=C[C@H]3C4)[C@@]1(Cl)C2(Cl)Cl`, the molecule was called inactive. For the molecule `COc1cnc(OC)n2nc(NS(=O)(=O)c3c(OCC(F)F)cccc3C(F)(F)F)nc12`, the “fluorescence, % of fluorescent control” value is -0.08%. On the same count and under the same terms, then `COc1ccc2[nH]cc(CCN(C(C)C)C(C)C)c2c1`, with 0.0193% [at 95.7 µM].

With `CN1C(=O)[C@@H](NC(=O)c2cc3ccccc3[nH]2)N=C(c2ccccc2)c2ccccc21`, the “fluorescence, % of fluorescent control” value is -0.193% [at 46 µM]. Consider `c1ccc(N=NNc2ccccc2)cc1`, for which the result was inactive. Turning to `N#CC(C#N)=NNc1cccc(Cl)c1`, the “fluorescence, % of fluorescent control” value is 0.0819%. Still for that read-out and setting: then `CC(O)C(=O)[O][Hg][c]1ccccc1` (stereo not given), with -0.0653%. Same read-out and setting: under `COC(=O)C(C)N(C(=O)c1ccco1)c1c(C)cccc1C` (stereo not given) stands -0.858%; under `CCCCC(CC)COC(=O)OOC(C)(C)C` (stereo not given), 0.051%.

(Values after PubChem BioAssay (Tox21).)
